Results reported in the supplement of paper PMC6555819.

Legend:
Assay in all cases: PBM binding z-score (relative to random genomic background probes); higher = stronger binding; sequences stand for … in GC…GCGATTGACAGCGTAGAATGAAGG
[1] = test system: FXR:RXRa (NR concentration 270 nM, RXRa partner concentration 90 nM)
Method in brief: (§1)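 Ligand-free nuclear receptor dimers were applied to custom Agilent 4×180K protein-binding microarrays whose double-stranded probes carried direct-repeat seeds, single-nucleotide variants, half-site ablations and random human genomic background sequences in 34-nt variable regions. Incubation lasted 1 h. Binding z-scores were computed against the random background probes from regression-normalized fluorescence.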

[2] = test system: LXRa:RXRa (NR concentration 270 nM, RXRa partner concentration 90 nM)
Method in brief: as §1

[3] = test system: LXRa homodimer (NR concentration 270 nM)
Method in brief: as §1

[4] = test system: LXRb:RXRa (NR concentration 270 nM, RXRa partner concentration 90 nM)
Method in brief: as §1

[5] = test system: LXRb homodimer (NR concentration 270 nM)
Method in brief: as §1

[6] = test system: PPARa:RXRa (NR concentration 270 nM, RXRa partner concentration 90 nM)
Method in brief: as §1

[7] = test system: PPARg:RXRa (NR concentration 180 nM, RXRa partner concentration 90 nM)
Method in brief: as §1

[8] = test system: PPARg:RXRa 270nM:90nM, anti-RXR (NR concentration 270 nM, RXRa partner concentration 90 nM)
Method in brief: as §1

[9] = test system: PPARg:RXRa 30nM:10nM, anti-RXR (NR concentration 30 nM, RXRa partner concentration 10 nM)
Method in brief: as §1

[10] = test system: PPARg:RXRa 90nM:30nM, anti-RXR (NR concentration 90 nM, RXRa partner concentration 30 nM)
Method in brief: as §1

[11] = test system: PPARg:RXRa DBDmut IVT, anti-RXR (DBD mutation: RXRa K156A/R161A, NR concentration 270 nM, RXRa partner concentration 90 nM)
Method in brief: as §1

[12] = test system: PPARg:RXRa IVT, anti-PPARg (NR concentration 270 nM, RXRa partner concentration 90 nM)
Method in brief: as §1

[13] = test system: PPARg DBDmut:RXRa IVT, anti-PPARg (DBD mutation: PPARg1 K132A/R137A, NR concentration 270 nM, RXRa partner concentration 90 nM)
Method in brief: as §1

[14] = test system: PPARg DBDmut IVT, anti-PPARg (DBD mutation: PPARg1 K132A/R137A, NR concentration 270 nM)
Method in brief: as §1

[15] = test system: PPARg homodimer (NR concentration 180 nM)
Method in brief: as §1

[16] = test system: PXR:RXRa (NR concentration 270 nM, RXRa partner concentration 90 nM)
Method in brief: as §1

[17] = test system: PXR homodimer (NR concentration 270 nM)
Method in brief: as §1

[18] = test system: RARa:RXR (NR concentration 270 nM, RXRa partner concentration 90 nM)
Method in brief: as §1

[19] = test system: RARa homodimer (NR concentration 270 nM)
Method in brief: as §1

[20] = test system: RARb:RXRa (NR concentration 270 nM, RXRa partner concentration 90 nM)
Method in brief: as §1

CGACAAAGTTCAACTAAGGTAACGTAAAGCACGC
PBM binding z-score [1]: 6.54
PBM binding z-score [2]: 5.86
PBM binding z-score [3]: 3.44
PBM binding z-score [4]: 4.09
PBM binding z-score [5]: 1.92
PBM binding z-score [6]: 4.93
PBM binding z-score [7]: 4.38
PBM binding z-score [8]: 4.95
PBM binding z-score [9]: 2.16
PBM binding z-score [10]: 3.95
PBM binding z-score [11]: 0.248
PBM binding z-score [12]: 1.7
PBM binding z-score [13]: 0.707
PBM binding z-score [14]: 1.21
PBM binding z-score [15]: 2.54
PBM binding z-score [16]: 5.16
PBM binding z-score [17]: 3.06
PBM binding z-score [18]: 3.51
PBM binding z-score [19]: 0.942
PBM binding z-score [20]: 5.07

GGAACGAGGGCACAGTTGATAGCATCTGTCGACG
PBM binding z-score [1]: 0.318
PBM binding z-score [2]: 0.136
PBM binding z-score [3]: -0.684
PBM binding z-score [4]: -0.053
PBM binding z-score [5]: -0.903
PBM binding z-score [6]: 1.95
PBM binding z-score [7]: 3.25
PBM binding z-score [8]: 3.63
PBM binding z-score [9]: 1.56
PBM binding z-score [10]: 3.28
PBM binding z-score [11]: 3.74
PBM binding z-score [12]: 3.92
PBM binding z-score [13]: 0.579
PBM binding z-score [14]: -0.629
PBM binding z-score [15]: 0.434
PBM binding z-score [16]: 0.227
PBM binding z-score [17]: -0.335
PBM binding z-score [18]: 0.367
PBM binding z-score [19]: -0.231
PBM binding z-score [20]: 2.02

TTACCAAGGTGAGCTGAGGTTGTTGATCCAACTC
PBM binding z-score [1]: 0.871
PBM binding z-score [2]: -0.206
PBM binding z-score [3]: -0.484
PBM binding z-score [4]: -0.269
PBM binding z-score [5]: -1.04
PBM binding z-score [6]: 0.271
PBM binding z-score [7]: -0.354
PBM binding z-score [8]: 0.187
PBM binding z-score [9]: -0.357
PBM binding z-score [10]: -0.0442
PBM binding z-score [11]: 1.22
PBM binding z-score [12]: 1.51
PBM binding z-score [13]: -0.399
PBM binding z-score [14]: -0.245
PBM binding z-score [15]: -0.248
PBM binding z-score [16]: 2.03
PBM binding z-score [17]: -0.915
PBM binding z-score [18]: 0.168
PBM binding z-score [19]: -0.951
PBM binding z-score [20]: 0.78

TCTTGTAGATCAATAGAGATTAAGAAAGTGCGCT
PBM binding z-score [1]: -0.285
PBM binding z-score [2]: 0.252
PBM binding z-score [3]: -0.543
PBM binding z-score [4]: -0.171
PBM binding z-score [5]: -0.122
PBM binding z-score [6]: -0.000927
PBM binding z-score [7]: 0.302
PBM binding z-score [8]: 1.34
PBM binding z-score [9]: 2.5
PBM binding z-score [10]: 2.08
PBM binding z-score [11]: 1.45
PBM binding z-score [12]: 0.39
PBM binding z-score [13]: 0.292
PBM binding z-score [14]: 1.02
PBM binding z-score [15]: -0.0923
PBM binding z-score [16]: 0.374
PBM binding z-score [17]: 0.261
PBM binding z-score [18]: -0.0638
PBM binding z-score [19]: 0.076
PBM binding z-score [20]: -0.192

TCATATAGGTAAAAAGGTGAAAGTCCGTAAGTTA
PBM binding z-score [1]: 1.56
PBM binding z-score [2]: 1.85
PBM binding z-score [3]: 0.558
PBM binding z-score [4]: 1.8
PBM binding z-score [5]: 0.394
PBM binding z-score [6]: 3.53
PBM binding z-score [7]: 3.87
PBM binding z-score [8]: 5.05
PBM binding z-score [9]: 5.01
PBM binding z-score [10]: 5.53
PBM binding z-score [11]: 4.17
PBM binding z-score [12]: 4
PBM binding z-score [13]: 0.729
PBM binding z-score [14]: 0.649
PBM binding z-score [15]: 1.85
PBM binding z-score [16]: 1.4
PBM binding z-score [17]: 0.696
PBM binding z-score [18]: 2.87
PBM binding z-score [19]: 1.81
PBM binding z-score [20]: 2.03
